Hit rate of the full screen: of about 310,000 compounds, about 14,000 (4.5%) showed an effect of 50% or more. The effect is printed as a negative number. The sample as a whole holds a higher share of strong results than the screen did.
Each molecule was assayed against human ether-à-go-go-related gene (hERG) potassium channel (human, UniProt Q12809) (assay: primary screen, population patch clamp on CHO cells stably expressing hERG; higher = less effect of the substance).
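Further: peak tail current of the secondary pulse compared with the same well before compound.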

Chain of human ether-à-go-go-related gene (hERG) potassium channel (Q12809 whole entry, looked up): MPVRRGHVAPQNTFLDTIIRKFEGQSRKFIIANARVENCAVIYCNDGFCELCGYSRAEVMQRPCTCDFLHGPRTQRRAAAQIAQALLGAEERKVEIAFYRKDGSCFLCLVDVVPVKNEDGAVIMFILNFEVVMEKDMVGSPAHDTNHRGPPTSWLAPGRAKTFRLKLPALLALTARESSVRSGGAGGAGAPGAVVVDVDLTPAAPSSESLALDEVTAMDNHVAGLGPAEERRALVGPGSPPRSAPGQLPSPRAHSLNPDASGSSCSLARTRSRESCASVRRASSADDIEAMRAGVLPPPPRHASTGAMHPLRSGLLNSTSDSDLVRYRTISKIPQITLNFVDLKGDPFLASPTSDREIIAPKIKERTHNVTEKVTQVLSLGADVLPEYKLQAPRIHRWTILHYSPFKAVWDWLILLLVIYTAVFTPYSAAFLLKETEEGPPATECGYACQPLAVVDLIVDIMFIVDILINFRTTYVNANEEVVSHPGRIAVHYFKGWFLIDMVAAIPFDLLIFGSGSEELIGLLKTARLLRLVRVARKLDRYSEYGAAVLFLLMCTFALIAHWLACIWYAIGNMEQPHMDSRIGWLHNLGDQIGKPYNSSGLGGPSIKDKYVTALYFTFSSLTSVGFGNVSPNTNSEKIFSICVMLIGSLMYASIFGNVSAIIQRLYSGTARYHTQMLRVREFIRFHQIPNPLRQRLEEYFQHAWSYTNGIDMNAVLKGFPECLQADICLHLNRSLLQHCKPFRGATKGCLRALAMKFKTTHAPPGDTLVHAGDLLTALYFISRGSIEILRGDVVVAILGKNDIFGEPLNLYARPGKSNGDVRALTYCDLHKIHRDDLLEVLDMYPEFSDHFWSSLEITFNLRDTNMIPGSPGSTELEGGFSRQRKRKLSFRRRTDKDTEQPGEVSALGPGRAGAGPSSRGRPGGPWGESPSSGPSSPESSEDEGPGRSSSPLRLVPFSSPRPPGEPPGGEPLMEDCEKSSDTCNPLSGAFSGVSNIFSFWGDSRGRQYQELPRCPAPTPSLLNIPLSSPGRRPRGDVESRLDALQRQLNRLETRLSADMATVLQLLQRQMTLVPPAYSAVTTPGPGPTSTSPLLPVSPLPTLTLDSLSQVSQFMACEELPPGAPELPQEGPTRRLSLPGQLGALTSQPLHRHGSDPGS

Row | Compound | hERG current change (%, negative = inhibition) at 10uM [%]
1 | CCC(=O)Nc1nc2ccccc2n1CCN1CCOCC1 | 16.2
2 | c1ccc(-c2nc(C3CCCCC3)no2)cc1 | -0.00972
3 | O=C(C(=O)N1CCOCC1)c1cn(Cc2ccc(F)cc2)c2ccccc12 | -32
4 | Brc1ccc(-c2c[n+]3c(n2-c2ccccc2)SCC3)cc1.[Br-] | -49.4
5 | CCSC1=N/C(=C\c2ccccc2)C(=O)N1c1ccc(OC)cc1 | 6.36
6 | CCOC(=O)C1(CCCc2ccccc2)CCN(C(=O)CCC2=NNC(=O)CC2)CC1 | 11.8
7 | CCCC[C@@H]1C[C@H]1[C@@H](NC(=O)c1ccco1)c1ccc(Cl)cc1 | -50.2
8 | CSc1ccc(S(=O)(=O)NCC(=O)OCC(=O)NCc2cccs2)cc1[N+](=O)[O-] | -44.5
9 | COc1ccc(C2C(C(=O)c3sc(C)nc3C)=C(O)C(=O)N2CCN(C)C)cc1 (stereo not drawn) | -6.4
10 | CC(NC(=O)c1ccc(S(=O)(=O)N(C)C)cc1)c1ccccc1 (stereo not drawn) | 0.971
11 | O=C(OCCOc1cccc(Cl)c1)c1cc(S(=O)(=O)N2CCOCC2)ccc1F | -14
12 | CC1CCCN(CCSc2ccc(Cl)cc2)C1.O=C(O)C(=O)O (stereo not drawn) | -41.3
13 | CCc1ccccc1NC(=O)CNC(=O)c1cc(C2CC2)nn1-c1ccccc1 | -28.8
14 | CCC(C)NS(=O)(=O)c1ccc(NC(=O)c2ccc([N+](=O)[O-])cc2Cl)cc1 (stereo not drawn) | -88.7
15 | Cc1cccc(Nc2ncnc3nc[nH]c23)c1C | -12.5
16 | COc1ccccc1N(CC1CO1)S(=O)(=O)c1ccc(C)cc1 (stereo not drawn) | 18.9
17 | CN(C)c1ccc(C=NCCc2ccc(S(N)(=O)=O)cc2)cc1 | 6.19
18 | NC(=O)C1CCN(C(=O)c2ccc3c(c2)S(=O)(=O)c2ccccc2C3=O)CC1 | 2.8
19 | Cc1nnc(NC2=NCCC2)o1 | 3.71
20 | C/C(=N\NC(N)=S)C1C2C3CC4C5CC(C42)C1C53 (stereo not drawn) | -10
21 | O=C(c1ccc(-c2cccc(C(F)(F)F)c2)o1)N1CCCCCCC1 | -3.68
22 | CCN(CC)c1ccc(C2C(C(=O)OCCOC)=C(C)NC3=C2C(=O)CCC3)cc1 (stereo not drawn) | -5.24
23 | O=C(c1cccs1)N1CCN(C2CCN(Cc3ccccc3)CC2)CC1 | -64.3
24 | CCN1CCN(CC(=O)Nc2nc3ccc(C)cc3s2)CC1 | -34.5
25 | CN(C(=O)c1ccc(OC2CCN(CCc3ccccc3)CC2)cc1)C1CCOC1 (stereo not drawn) | -25.3
26 | CC(NC(=O)c1cccc(N(C)C)c1)c1ccc(-n2ccnc2)cc1 (stereo not drawn) | -68.3

Reference: PMC4336329 (PLoS ONE, 2015)
